GSTO1 counter: inhibitors of recombinant GSTO1, primary screen, counter-screen for RBBP9 inhibitor project, biochemical, fluorescence polarization; inhibition, % at 5.96 µM; AID 1974, 2009; 300,000 compounds, 1.1% hits; Glutathione S-transferase omega-1 (Homo sapiens), P78417; activity-based probe fluorescence polarization;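 active means inhibition above the campaign mean inhibition plus 3 SD, cut at about 35% in these data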;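 further: 0% = GSTO1-1 with DMSO and 100% = wells lacking GSTO1-1 enzyme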
LYPLA2 inh: LYPLA2 inhibitors, primary screen, counter-screen for PME1 inhibitor project, biochemical, fluorescence polarization, FP-Rh probe ABPP. Acyl-protein thioesterase 2 (Homo sapiens), O95372. recombinant LYPLA2. inhibition, % at 5.9 µM. 320,000 compounds, 0.38% hits;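 active means inhibition above the screen-wide mean plus 3 SD, limit set per campaign, cut at about 26% in these data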;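 further: 0% = LYPLA2 with DMSO and 100% = wells lacking LYPLA2 enzyme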
Target sequence (O95372 whole entry, looked up): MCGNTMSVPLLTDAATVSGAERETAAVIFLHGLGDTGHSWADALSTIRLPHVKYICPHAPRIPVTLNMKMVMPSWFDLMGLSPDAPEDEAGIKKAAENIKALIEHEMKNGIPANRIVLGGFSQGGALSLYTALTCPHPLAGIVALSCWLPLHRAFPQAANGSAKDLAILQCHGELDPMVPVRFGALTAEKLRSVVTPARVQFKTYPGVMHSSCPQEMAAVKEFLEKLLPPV
Fam108B inh: mouse Fam108B serine hydrolase inhibitors, primary screen, counter-screen for RBBP9 inhibitor project, biochemical, fluorescence polarization; recombinant Fam108B, FP-Rh probe fluorescence polarization; inhibition, % at 9.51 µM; 300,000 compounds, 0.33% hits;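 active means inhibition above the screen mean inhibition plus 3 SD, computed separately per campaign, cut at about 18% in these data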;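 further: inhibitors lower polarization as less probe binds the enzyme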
PME-1 inh: PME-1 inhibitors via competitive probe labeling, primary screen, biochemical, fluorescence polarization, FP-Rh probe, HTS | Protein phosphatase methylesterase 1 (Homo sapiens), Q9Y570 | recombinant PME-1 | inhibition, % at 5.9 µM | 320,000 compounds, 0.53% hits | AID 2130, 2009;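 active means inhibition above the campaign mean of all compounds plus 3 SD, cut at about 26% in these data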;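 further: competitive labeling of PME-1 active site by serine hydrolase directed probe; 0% = PME-1 with DMSO and 100% = wells lacking PME-1 enzyme; inhibitors block probe labeling so polarization falls and inhibition rises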
Target sequence (Q9Y570 whole entry, looked up): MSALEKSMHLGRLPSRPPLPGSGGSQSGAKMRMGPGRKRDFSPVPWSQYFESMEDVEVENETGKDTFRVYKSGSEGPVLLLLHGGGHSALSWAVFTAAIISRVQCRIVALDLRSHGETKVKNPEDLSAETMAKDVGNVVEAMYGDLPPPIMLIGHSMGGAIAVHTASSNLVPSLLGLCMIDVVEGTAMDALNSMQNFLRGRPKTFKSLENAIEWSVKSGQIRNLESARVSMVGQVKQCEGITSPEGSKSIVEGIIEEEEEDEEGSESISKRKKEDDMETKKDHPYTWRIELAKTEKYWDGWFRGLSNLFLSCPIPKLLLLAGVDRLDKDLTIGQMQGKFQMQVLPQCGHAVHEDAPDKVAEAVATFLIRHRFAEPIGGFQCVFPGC
LYPLA1 counter: LYPLA1 inhibitors, primary screen, counter-screen for PME1 inhibitor project, biochemical, fluorescence polarization, FP-Rh probe ABPP | Acyl-protein thioesterase 1 (Homo sapiens), O75608 | recombinant LYPLA1 | 320,000 compounds, 0.16% hits | inhibition, % at 5.9 µM | AID 2174, 2009;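 active means inhibition above the mean of all tested compounds plus 3 SD, set per campaign, cut at about 14% in these data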;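 further: inhibitors block serine hydrolase probe labeling of LYPLA1 so polarization falls; 0% = enzyme with DMSO and 100% = wells lacking LYPLA1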
PAD4 FP inh: human PAD4 inhibitors, primary screen, biochemical, fluorescence polarization, 1536-well format. Protein-arginine deiminase type-4 (Homo sapiens), Q9UM07. recombinant PAD4, RCA probe fluorescence polarization. inhibition, % at 6.36 µM. 330,000 compounds, 0.41% hits. AID 485272, 2010;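 active means percent inhibition above a cutoff equal to the mean of all tested compounds plus 3 SD, cut at about 15% in these data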;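 further: 0% = PAD4 with RCA probe and DMSO and 100% = probe without PAD4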
LYPLA2 confirm: LYPLA2 inhibitors, retest, confirmation, counter-screen for PME1 inhibitor project, biochemical, fluorescence polarization, FP-Rh probe ABPP; shares compounds with LYPLA2 inh; recombinant LYPLA2; inhibition, % at 5.9 µM; 1,100 compounds, 72% hits;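 active means mean inhibition across replicates above the hit cutoff set in the primary screen, cut at about 26% in these data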;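 further: blocked labeling of the enzyme by serine hydrolase FP-Rh probe lowers polarization; 0% = enzyme with DMSO and 100% = wells lacking LYPLA2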
LYPLA2 ABPP: LYPLA2 inhibitors in proteome, late-stage follow-up, gel-based competitive ABPP, fluorescence, assay provider; shares compounds with LYPLA2 inh; inhibition, % at 20 µM; rhLYPLA2 in mouse brain proteome, gel ABPP FP-Rh; 150 compounds, 30% hits;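 active means inhibition of LYPLA2 enzyme probe labeling above about 50%, limit read from the data; inactive means inhibition below that limit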;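 further: loss of FP-Rh probe labeling of the LYPLA2 gel band measured as band density; 0% = DMSO only control band and 100% = blank gel background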
* hit, by the source's call; · = no result shown. Most compounds without a hit are left out; they make up all but 1.8% or so of the library.

SMILES	GSTO1 counter	LYPLA2 inh	Fam108B inh	PME-1 inh	LYPLA1 counter	PAD4 FP inh	LYPLA2 confirm	others
O=C(CCc1ccccc1)NC(=S)Nc1cc(C(F)(F)F)ccc1N1CCOCC1	-4	31*	-9	-12	2	0	13
O=c1ccc(-c2ccccc2)nn1Cc1ccc(F)cc1	1	27*	7	1	1	0	24
OCCNCc1ccc(OCc2ccc(Cl)cc2Cl)cc1	9	0	2	2	2	-1	·
CCOc1ccc(N=Nc2c(=O)[nH]n3c(=O)cc(C)[nH]c23)cc1	11	6	-2	5	2	-6	·
Cc1ccc(S(=O)(=O)Nc2cccc3c2O[C@H](CN(C)C(=O)Nc2cccc4ccccc24)[C@H](C)CN([C@H](C)CO)C3=O)cc1	·	·	·	·	·	-1	·
COc1ccc(Oc2ccc(N/C=C3/CCCC3=O)cc2)cc1	2	41*	4	4	3	-3	36*
Cc1cc(C)cc(NC(=O)C(OC(=O)c2sccc2C)c2ccccc2)c1 (centres undefined)	0	-36	-24	4	5	-1	·
O=C(CSc1nnc2ncccn12)Nc1cccc2ccccc12	4	4	2	8	-3	-1	·
COc1ccc([N+](=O)[O-])cc1/C=N/Nc1nc(N2CCCCC2)nc(N2CCCCC2)n1	0	-9	-5	-2	0	-3	·
O=C(OCC(=O)N1CCc2ccccc21)c1ccccc1[N+](=O)[O-]	·	49*	·	4	-3	-5	56*
O=C(CN1C(=O)NC2(CCCCCCC2)C1=O)Nc1cccc(Br)c1	·	·	·	·	·	-3	·
CCOC(=O)C1(C)C=C(Nc2ccc(C)cc2)C(=O)N1c1ccc(C)cc1 (centres undefined)	-1	27*	3	5	1	-5	-2
Cc1cc(C)c(S(=O)(=O)N2CCN(C(=O)c3cc4ccccc4oc3=O)CC2)c(C)c1	·	5	·	17	-2	7	·
Cc1ccc(C(CNC(=O)C(=O)Nc2ccc3c(c2)OCCO3)N2CCN(C)CC2)cc1 (centres undefined)	6	44*	-1	-3	-4	-6	0
CCCCOc1ccc(CSc2nc(C)[nH]c2[N+](=O)[O-])cc1[N+](=O)[O-]	-39	50*	3	-1	11	9	54*	LYPLA2 ABPP=20
O=C(c1cc(COc2ccc(F)cc2Cl)on1)N1CCC(c2ccncc2)CC1	-2	33*	1	4	6	1	30*
CC(C)/C=C/CN1CCC(Oc2ccc(C(=O)N3CCCC3)cc2)CC1	4	60*	2	1	0	-4	5
Fc1ccc(-n2nnc(-c3cccnc3Cl)n2)cc1	0	2	-2	-8	2	-5	·
CN(C(=O)c1ccc(NC(=O)Cc2ccc(NC(=O)C3CCCN(C(=O)C4CCC4)C3)cc2)cc1)C1CC1 (centres undefined)	·	66*	·	-2	4	-7	61*	LYPLA2 ABPP=41
O=C(Cn1c(=O)cnc2ccccc21)N1CCN(S(=O)(=O)c2ccc(F)cc2)CC1	9	2	1	16	4	3	·
COc1cc([N+](=O)[O-])ccc1N	6	4	-1	-2	1	3	·
CCOc1ccc(Oc2ccc(C(F)(F)F)cc2NC(=O)C2=COCCO2)cc1	·	-1	·	-1	-1	0	·
COc1ccc(N2CCN(c3ccnc4cc(Cl)ccc34)CC2)cc1	-6	26*	2	9	5	-1	19
CC(=O)N1c2ccc(S(=O)(=O)N3CCC(C(=O)N4CCN(c5ccc(Cl)cc5)CC4)CC3)cc2CC1C (centres undefined)	3	92*	0	-2	10	0	92*	LYPLA2 ABPP=75*
CCC1=C(OC(=O)N(CC)CC)N2C(=O)OC(=NCC(=O)OC)[C@]2(Cc2ccccc2)[C@H]2C1=CC[C@H]1C(=O)N(CC(=O)OC)C(=O)[C@H]12	-4	-4	4	0	-1	3	·
SMILES	GSTO1 counter	LYPLA2 inh	Fam108B inh	PME-1 inh	LYPLA1 counter	PAD4 FP inh	LYPLA2 confirm	others
COc1ccc(-c2noc(CCC(=O)N3CCN(c4cccc(C(F)(F)F)c4)CC3)n2)cc1	-8	69*	1	1	5	-4	67*	LYPLA2 ABPP=70*
Cc1noc(C)c1NC(=O)Nc1ccc2c(c1)C(=O)N([C@@H](C)CO)C[C@@H](C)[C@@H](CN(C)Cc1ccc3c(c1)OCO3)O2	·	·	·	·	·	-1	·
COc1cccc(Nc2nc3ccccc3nc2NS(=O)(=O)c2cccs2)c1	29	-1	6	20	2	-2	·
CC(=O)c1c(C)[nH]c(=S)c(C#N)c1-c1ccc(Cl)cc1	3	-3	0	3	1	-6	·
O=C(c1ccc(N2CCNCC2)cc1)c1cccnc1	0	26*	-2	2	4	-2	9
Cc1cc(C(=O)N2CCCC(N3CCN(c4cccc(C(F)(F)F)c4)CC3)C2)c(C)o1 (centres undefined)	-5	31*	-3	1	4	3	41*
COc1ccc(CCNc2ncccc2C#N)cc1OC	3	-13	-6	-3	-1	5	·
O=C(CN1C(=O)CSc2ccc(C(F)(F)F)cc21)Nc1ccccc1	-6	37*	0	4	1	1	37*
Cc1cc(C)cc(Oc2coc3cc(OC(=O)c4cccs4)ccc3c2=O)c1	17	29*	-9	-1	2	-1	18
CC(=O)c1ccc(N2CCN(c3ccc(S(=O)(=O)N4CCN(C)CC4)cn3)CC2)cc1	-11	27*	-3	2	0	0	35*
CCOC(=O)N1CCN(c2ccc(C(F)(F)F)cn2)CC1	1	9	2	-3	0	3	·
COC(=O)c1ccc(-n2c(C)cc(C(=O)COC(=O)C3=COCCO3)c2C)cc1	·	·	·	·	·	3	·
Nc1nc(N)nc(-c2cc(O)ccc2O)n1	·	6	·	4	-1	-4	·
O=c1ccc(S(=O)(=O)N2CCCC2)cn1Cc1ccc(Cl)cc1Cl	·	5	·	4	3	2	·

Compound activity from PubChem.
